Assay outcomes: PubChem BioAssay, Broad Institute
In the library only some 3.7% were active in any assay of this set; here they are far more common.
MITF act: increases MITF-driven TRPM1 promoter luciferase signal. SK-MEL-5 TRPM1-promoter luciferase, 24 h; % of positive control, neutral wells = 0. activation, % at 12.5 µM. actives 0.75% (n = 300,000). AID 588334;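 active = mean activation of at least 80% with every replicate also reaching 80%; inconclusive = mean reaches 80% but some replicate falls short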;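 also: 0% = neutral control wells and 100% = parthenolide positive control wells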
esBAF inh: blocks esBAF chromatin remodeling in mouse ES cells | actives 2% (n = 350,000) | reporter increase, % at 12.5 µM | Bmi1-luciferase knock-in reporter, 24 h; 100% = twice the neutral-well signal; in the data active = activation above about 40%; inconclusive = no clear call, values can overlap the other calls;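 also: 0% = median of the plate's neutral control wells and 100% = double that signal; a rise in the Bmi1 reporter signal indicates esBAF inhibition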
rRNA inh HTS: inhibitors of bacterial rRNA selective over humanized ribosomes; GFP signal change (wild-type ribosome), % (no concentration beside the values); E. coli WT GFP vs humanized-ribosome RFP mutants, fluorescence, 24 h; stronger effect = lower value; DMSO median 0, no signal -100; actives 1.6% (n = 350,000); AID 720706;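 active = significant combined selectivity score with lowered wild-type GFP, culture density cut under 30%, mutant RFP and density less affected; inactive = any of these conditions unmet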
AF4-AF9 inh: blocks AF4 peptide binding to human AF9 | AID 651704 | actives 0.47% (n = 350,000) | AlphaScreen, biotin-AF4 peptide binding to FLAG-AF9 | inhibition, % at 10 µM;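 active = every replicate reaching a set inhibition limit, whatever the replicate mean, cut at about 25% in these data; inconclusive = mean inhibition reaches that limit but some replicates miss it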;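 also: 0% = plate neutral control median and 100% = total signal loss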
Target sequence (P42568 whole entry, looked up): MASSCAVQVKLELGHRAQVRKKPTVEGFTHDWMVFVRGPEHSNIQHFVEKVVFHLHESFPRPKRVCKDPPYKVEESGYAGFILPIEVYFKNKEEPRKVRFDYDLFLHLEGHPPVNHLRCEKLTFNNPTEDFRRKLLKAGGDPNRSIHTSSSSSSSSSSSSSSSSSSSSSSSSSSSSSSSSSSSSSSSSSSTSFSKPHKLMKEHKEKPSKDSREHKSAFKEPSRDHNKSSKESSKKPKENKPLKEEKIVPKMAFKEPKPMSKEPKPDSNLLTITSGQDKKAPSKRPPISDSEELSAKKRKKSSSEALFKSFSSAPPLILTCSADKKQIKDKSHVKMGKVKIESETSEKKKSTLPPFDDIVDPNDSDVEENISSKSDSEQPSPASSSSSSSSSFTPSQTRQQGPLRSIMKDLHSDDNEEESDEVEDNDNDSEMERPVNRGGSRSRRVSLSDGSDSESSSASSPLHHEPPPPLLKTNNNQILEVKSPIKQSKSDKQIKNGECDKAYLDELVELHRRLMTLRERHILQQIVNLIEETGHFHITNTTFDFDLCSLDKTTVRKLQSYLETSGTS
Wnt bcat act: Wnt/beta-catenin pathway activation. Wnt/beta-catenin reporter cell assay, activator, plate reader. activation, % at 9.35 µM. actives 1.2% (n = 300,000); in the data active = activation above about 30%, passing the limit was not always enough; inconclusive = no clear call, values can overlap the other calls;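 also: 0% = neutral control wells and 100% = positive control wells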
* hit, by the source's call; ? = inconclusive; / = no result given.

SMILES	MITF act	esBAF inh	rRNA inh HTS	AF4-AF9 inh	Wnt bcat act
CCN(CC)S(=O)(=O)c1cccc(C(=O)Nc2ccc3c(c2)OCO3)c1	?	/	-15	3	-2
CCCc1cc(=O)[nH]c(SCC(=O)Nc2ccc(OC)c(S(=O)(=O)N3CCCCC3)c2)n1	5	2	-22*	-1	-3
O=C(N=C1SC2CS(=O)(=O)CC2N1Cc1ccc(Cl)cc1)C1CCCO1 (stereo not drawn)	1	-1	0	-13	1
CCc1ccc(NCc2nc3ccccc3c(=O)[nH]2)cc1	21	3	/	/	35*
c1ccc(C2=NN(c3ccccc3)CC2)cc1	88*	46*	0	3	50*
CCOC(=O)Cc1csc(NC(=O)c2ccc(Br)o2)n1	13	/	/	/	7
O=C(NCCc1c[nH]c2ccccc12)c1ccc(Cl)cc1	/	39	-29	4	18
CC(NC(=O)Nc1cccc(F)c1)c1ccc2c(c1)OCO2 (stereo not drawn)	-8	/	-7	2	0
CCOC(=O)c1ccc(N2Cc3ccccc3C2)cc1O	106*	30	-2	-7	8
COc1ccccc1/C=C1\SC(=S)N(CCC(=O)N2CCN(C)CC2)C1=O	-5	-7	-19*	16	-3
Cc1cc(C(F)(F)Cl)n2ncc(-c3ccccn3)c2n1	-12	61*	4	0	-1
Cc1cc(NC(=O)c2cccc(F)c2)ncc1NC(=O)c1ccco1	70	0	/	/	36*
COc1cccc(Nc2ncnc3sccc23)c1	72	59*	5	-3	9
O=C(NC(=S)Nc1cc([N+](=O)[O-])ccc1O)c1ccc2c(c1)OCO2	46	-8	-27	-1	?
O=c1c(Cc2ccccc2)c(O)c2cccc3c4c(n1c23)CCCC4	-6	-12	-19*	0	4
C[C@@H](NC(=O)C[C@H]1C[C@@H]2c3cc(N(C)C)ccc3O[C@@H]2[C@H](CO)O1)c1ccccc1	/	2	3	1	/
C[C@H](NC(=O)C[C@H]1C=C[C@H](NC(=O)C2CCC2)[C@H](CO)O1)c1ccccc1	/	-5	2	0	/
CCOC(=O)N1CCN(c2cc(NCCC(=O)O)c3c4c(onc24)-c2ccccc2C3=O)CC1	-13	-17	/	/	/
COc1ccc(CNC(=O)c2ccc(C(C)C)cc2)cc1	104*	/	1	-1	14
Nc1ccc2c(c1)C/C(=C/c1ccco1)C2=O	55	/	/	/	66*
c1ccc2c(C3OCC4(CCCCC4)CO3)cccc2c1	/	45*	-11	-18	-5
Cc1ccccc1-c1cn(-c2ccccc2)c(=S)[nH]1	-2	2	0	6	0
CC(C)CN=CC1=C(O)c2ccccc2C1=O	/	/	-4	0	26
C[C@@H]1CN([C@H](C)CO)S(=O)(=O)c2ccc(C#CC3CC3)cc2O[C@H]1CN(C)CC1CCOCC1	/	-1	-7	7	/
CCCCC(=O)/C=C/n1c(=S)oc2ccccc21	-8	65*	11	2	3
SMILES	MITF act	esBAF inh	rRNA inh HTS	AF4-AF9 inh	Wnt bcat act
Oc1ccc(C=NNc2nc3ccccc3s2)c(O)c1	-13	/	-55	5	-4
O=[N+]([O-])c1ccc(S(=O)(=O)Nc2cccc(-c3ccc(N4CCOCC4)nn3)c2)cc1	48	27	11	1	13
O=S(=O)(c1ccc(F)cc1)N1CCN(S(=O)(=O)c2ccc3c(c2)OCCO3)CC1	7	-2	21	0	1
CCCNC(=O)C1(C)CCN(C(=O)c2cccc(Cl)c2)C1 (stereo not drawn)	/	-2	-1	0	3
Cc1ccc(NC(=O)C(=O)c2c[nH]c3ccccc23)cc1	/	20	6	-1	64*
Cc1ccsc1/C=C1\Oc2cc(O)ccc2C1=O	/	51*	-2	-1	0
Cc1ccc(-c2nnn(CC(=O)N(c3ccc(F)cc3)C(C(=O)NC(C)(C)C)c3ccco3)n2)o1 (stereo not drawn)	/	-4	/	/	/
CO[C@@H]1CN(C)C(=O)c2ccc(NC(=O)c3nc4ccccc4s3)cc2OC[C@@H](C)N(Cc2cccnc2)C[C@H]1C	/	46*	-7	/	/
CNCCc1ccccn1	-6	3	9	-8	-1
C[C@@H]1CN([C@@H](C)CO)C(=O)c2cc(NC(=O)Cc3ccccc3)ccc2O[C@@H](C)CCCCO[C@@H]1CN(C)C(=O)c1ccccc1	/	-1	-2	0	/
CCOC(=O)C(=N/O)/C(C)=N/NC(=O)C(=O)Nc1ccc(Cl)cc1	5	-21	-20*	-1	-2
C[C@H](CO)N1C[C@H](C)[C@H](CN(C)C(=O)Nc2ccc(C(F)(F)F)cc2)OCCCC[C@H](C)Oc2ccc(NC(=O)NC3CCCCC3)cc2C1=O	/	-1	1	-5	/
COc1cc(-c2cc(=O)c3c(O)cc(O)cc3o2)ccc1O	/	32	/	/	/
S=c1[nH]nc(-c2ccc3ccccc3n2)n1-c1ccc2c(c1)OCCO2	/	/	-33*	-10	3
CC1CCc2c(sc(NC(=O)c3ccc(Cn4cc([N+](=O)[O-])cn4)o3)c2C#N)C1 (stereo not drawn)	6	23	/	/	1
CSCCC(=O)Nc1ccc(C(C)=O)cc1	39	53*	13	-1	-1
CCOc1ccc(-c2csc(NC(=O)c3ccco3)n2)cc1	/	58*	-22	2	3
O=C(O)c1ccc(N/N=C/c2cccc(F)c2)cc1	17	/	/	/	/
CC(C)[C@H](NC(=O)c1ccccc1)C(=O)OCC(=O)c1c(N)n(C)c(=O)n(C)c1=O	-4	-3	7	0	0
COc1cc(NC(=O)c2cc3nc(C)cc(C)n3n2)c(OC)cc1Cl	100*	52*	/	/	/
Nn1cc(-c2ccccc2)nc1SCC(=O)Nc1ccc2c(c1)OCO2	2	/	-24	11	-2
COc1ccc(CCNC(=O)COC(=O)c2ccccc2NCCO)cc1OC	-3	11	-1	-13	2
O=C(Nc1csc([N+](=O)[O-])c1)Nc1c(Cl)cccc1Cl	/	/	-32*	-2	-4
COC(=O)c1ccc(OS(=O)(=O)N(C)C)cc1	46	49*	13	-2	10
Cc1ccc(S(=O)(=O)N(C)C[C@@H]2Oc3cc(Br)ccc3S(=O)(=O)N([C@@H](C)CO)C[C@H]2C)cc1	/	-2	2	1	/
SMILES	MITF act	esBAF inh	rRNA inh HTS	AF4-AF9 inh	Wnt bcat act
COc1cccc(-c2nnc(NC(=O)c3ccco3)s2)c1	58	12	1	-4	35*
CC(=O)NCCC(=O)Nc1nc2ccc(Oc3ccccc3)cc2s1	109*	22	-4	-13	24
O=C(Nc1cccc2cccnc12)c1cccnc1	-5	13	/	1	-2
CCN(C(=O)C1=COCCO1)c1nc2c(C)cccc2s1	71	48*	2	-5	-4
O=C(Nc1ccon1)c1sc2cc(Cl)ccc2c1Cl	28	47*	3	-2	20
N#CC(=C=[N-])c1nc2ccccc2nc1-[n+]1cccc(NC(=O)c2cccs2)c1	-3	-3	11	-49	3
CCOC(=O)c1c(C)[nH]c(N=Nc2ccc(C)cc2)c1C	124*	62*	/	/	/
CCN(CC)S(=O)(=O)c1ccc2[nH]cc(C(=O)NCCc3ccc(OC)c(OC)c3)c(=O)c2c1	-23	1	/	/	/
CN1C(=O)c2cccc(N(C)C)c2C1=O	6	2	6	-12	-3
COc1cccc(OCCOCCN(C)CCO)c1	2	-11	/	/	/
CN(CCC#N)C(=O)c1cc2c(s1)-c1ccccc1SC2	86*	53*	10	-2	26
